Paper PMC4336329 (PLoS ONE, 2015)
Among all 310,000 compounds or so, about 14,000 (4.5%) showed an effect of 50% or more. Effects have a minus sign here. This is one part of a sample in which strong results are shown more often than they occur.

target: human ether-à-go-go-related gene (hERG) potassium channel (human, UniProt Q12809); assay: primary screen, population patch clamp on CHO cells stably expressing hERG; higher = less effect of the substance
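Note: peak tail current of the secondary pulse compared with the same well before compound.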

Sequence of human ether-à-go-go-related gene (hERG) potassium channel (Q12809 whole entry, looked up): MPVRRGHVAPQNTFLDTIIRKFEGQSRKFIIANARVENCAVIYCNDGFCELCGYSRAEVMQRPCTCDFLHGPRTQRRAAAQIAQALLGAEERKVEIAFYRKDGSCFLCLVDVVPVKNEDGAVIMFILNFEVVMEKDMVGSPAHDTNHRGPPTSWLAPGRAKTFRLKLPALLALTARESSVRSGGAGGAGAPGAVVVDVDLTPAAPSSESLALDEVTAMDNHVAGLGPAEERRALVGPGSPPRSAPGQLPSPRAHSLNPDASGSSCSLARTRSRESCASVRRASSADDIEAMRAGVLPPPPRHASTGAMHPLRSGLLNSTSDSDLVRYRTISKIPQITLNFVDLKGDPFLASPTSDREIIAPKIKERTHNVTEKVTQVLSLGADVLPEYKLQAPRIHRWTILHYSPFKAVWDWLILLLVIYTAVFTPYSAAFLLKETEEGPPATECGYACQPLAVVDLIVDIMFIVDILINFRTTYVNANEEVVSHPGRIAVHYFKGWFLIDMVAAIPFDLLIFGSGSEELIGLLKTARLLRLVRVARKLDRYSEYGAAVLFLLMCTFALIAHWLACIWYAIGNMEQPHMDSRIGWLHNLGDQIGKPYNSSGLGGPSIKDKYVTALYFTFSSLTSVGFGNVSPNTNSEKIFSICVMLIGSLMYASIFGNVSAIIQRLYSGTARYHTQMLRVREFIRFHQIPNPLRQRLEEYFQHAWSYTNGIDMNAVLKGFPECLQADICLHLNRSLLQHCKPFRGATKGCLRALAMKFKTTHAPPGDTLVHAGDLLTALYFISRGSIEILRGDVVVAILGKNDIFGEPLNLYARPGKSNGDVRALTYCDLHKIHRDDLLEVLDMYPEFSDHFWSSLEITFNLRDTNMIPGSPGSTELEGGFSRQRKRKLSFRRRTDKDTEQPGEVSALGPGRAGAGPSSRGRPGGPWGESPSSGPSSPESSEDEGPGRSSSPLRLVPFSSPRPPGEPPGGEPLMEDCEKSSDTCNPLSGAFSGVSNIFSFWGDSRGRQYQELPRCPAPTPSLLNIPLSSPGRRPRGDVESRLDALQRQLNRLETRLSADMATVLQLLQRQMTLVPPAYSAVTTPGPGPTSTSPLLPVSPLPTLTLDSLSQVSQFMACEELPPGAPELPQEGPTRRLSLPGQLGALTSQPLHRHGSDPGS

Row | SMILES | hERG current change (%, negative = inhibition) at 10uM
1 | CC1CCN(CCCn2c(=S)[nH]c3ccccc3c2=O)CC1 | -56.9%
2 | COc1ccc2[nH]c3c(NCCCN4CCCC4=O)ncnc3c2c1 | -14.6%
3 | COc1ccc(S(=O)(=O)NCC2CCCN(Cc3ccccc3Cl)C2)cc1 (stereo not drawn) | -37.9%
4 | CC(C)COc1ccc(/C(=N/O)c2ccccc2)cc1 | 11%
5 | O=C(c1ccco1)N(Cc1ccc(Cl)cc1)C1CCS(=O)(=O)C1 (stereo not drawn) | -11.6%
6 | CC(=O)OCCN(CCCn1c(-c2ccncc2)nc2ccccc21)c1nc(CN2CCCCC2)cs1 | -58.5%
7 | NC(=O)c1cc([N+](=O)[O-])ccc1NCc1ccccn1 | -73.8%
8 | COc1cccc(CC2(CO)CCCN(Cc3ccc(OC(F)F)cc3)C2)c1 (stereo not drawn) | -68.6%
9 | Cc1cc(C)c2sc(N(CCCN(C)C)C(=O)COc3ccc(Cl)cc3)nc2c1.Cl | -1.13%
10 | CN1CCN(c2ccc(Cl)cc2NC(=O)CC2OC(=O)c3ccccc32)CC1 (stereo not drawn) | -74.5%
11 | O=[N+]([O-])c1ccc(C(O)CN2CCOCC2)cc1 (stereo not drawn) | 18.5%
12 | COc1ccc(-n2cc(CN3CCC(OC)CC3)c(-c3cccc(F)c3)n2)cc1 | -13.5%
13 | O=C(Nc1ccc(-c2ccccc2)cc1)c1ccc2c(c1)S(=O)(=O)c1ccccc1C2=O | 7.7%
14 | Cc1noc(C)c1COc1cccc(C(=O)OC(C)C(=O)Nc2c(C)n(C)n(-c3ccccc3)c2=O)c1 (stereo not drawn) | 4.8%
15 | COc1ccc(CCN(C)C2CCCN(C(=O)Cn3cnnn3)C2)cc1OC (stereo not drawn) | 10.2%
16 | Cc1cc(C)cc(NC(=S)N(CCCN2CCN(C)CC2)Cc2cccs2)c1 | -63.3%
17 | C[C@]12CCC3C(CC[C@H]4CC(O)CC[C@]34C)C1CC/C2=N/O (stereo partly drawn) | 13.3%
18 | COc1ccc(Cl)cc1NC(=S)N1CCC(c2ccc(C)cc2)C1 (stereo not drawn) | -1.95%
19 | O=C(NCCNc1ccccc1[N+](=O)[O-])c1cc(F)c(F)cc1Cl | -52.1%
20 | COc1ccc(CCNC(=O)/C(=C/c2cccnc2)NC(=O)c2ccccc2)cc1OC | -3.35%
21 | CCN(CC)c1ccc(C(=O)N2CCN(Cc3ccccc3)CC2)cc1 | -37.8%
22 | COc1ccc(C(=O)Nc2ccc3c(c2)nc2n3CCSC2)cc1 | -24.7%
23 | Cn1c(=O)c2c(nc(CN3CCN(C(=O)c4ccco4)CC3)n2Cc2cccc(Cl)c2)n(C)c1=O | -60.1%
24 | CCOc1ccc(C(=O)C2CCN(C(=O)c3ccccc3C(=O)O)CC2)cc1 | -5.42%

Row | SMILES | hERG current change (%, negative = inhibition) at 10uM
25 | Cc1ccc(NC(=O)/C=C/c2ccc3c(c2)OCO3)cc1S(=O)(=O)N1CCOCC1 | -13%
26 | COC(=O)c1nn(-c2ccc(OC)cc2)c(=O)cc1O | 16.9%
27 | CC1CCCCN1C(=O)CSc1nnc(-c2ccco2)o1 (stereo not drawn) | 2.08%
28 | COc1ccc(-c2csc(N(C)C(=O)c3cccs3)n2)cc1 | -0.276%
29 | O=c1c2ccccc2nc(SCc2ccccc2)n1Cc1ccco1 | 1.3%
30 | COc1ccc(-c2cn3cccnc3n2)cc1F | 12.2%
31 | COc1ccc(C(=O)CCN2CCN(c3ccccc3F)CC2)cc1.Cl | -71.5%
32 | Cc1sc2nc(C(C)Nc3ccccc3N3CCOCC3)[nH]c(=O)c2c1C (stereo not drawn) | 11.1%
33 | CCOc1ccc(NS(=O)(=O)c2ccc(C(=O)NC3CCN(Cc4ccccc4)CC3)cc2)cc1 | 3.07%
34 | C=CCn1c2ccccc2c(=O)c2cc(C#Cc3ccccn3)ccc21 | -0.113%
35 | CCCCNC(=O)N(O)C1N(CCCC)C(=O)N(CC(=O)OC)C1(C)C (stereo not drawn) | 20%
36 | COc1ccc(CNC(=O)CC23CC4CC(CC(C4)C2)C3)cc1 | 20.4%
37 | O=C(c1cc(-c2ccccc2)nc2ccccc12)N1CCN(C2CCS(=O)(=O)C2)CC1 (stereo not drawn) | -25%
38 | CCOC(=O)N1CCN(Cc2nc3ccc([N+](=O)[O-])cc3c(=O)n2-c2cccc(OC)c2)CC1 | -39.8%
39 | COc1ccc(-n2c(SCC(=O)NNC(=O)c3ccccc3C)nnc2-c2ccncc2)cc1 | -7.21%
40 | O=C(CC1C(=O)NCCN1Cc1ccc(Cl)c(F)c1)NCCc1cccnc1 (stereo not drawn) | -12.7%
41 | CCOc1ccc(NC(=O)C2C3C=CC4(O3)C2C(=O)N(Cc2cccnc2)C4C(=O)NC2CCCCC2)cc1 (stereo not drawn) | 16%
42 | CCc1ccc(NC(=O)COc2coc(CN3CCN(c4ccccc4)CC3)cc2=O)cc1 | 12.3%
43 | O=c1[nH]c(=O)n(Cc2ccc(Oc3ccccc3)cc2)cc1Br | -1.61%
44 | O=C(Nc1ccc([N+](=O)[O-])cc1)c1nc[nH]c1C(=O)NC1CCCCC1 | 16.2%
45 | O=C(CN1CCN(CC(=O)Nc2ccccc2Cc2ccccc2)CC1)Nc1ccccc1Cl | 20%
46 | COc1ccc(CNc2nnnn2C)cc1 | 20.9%
47 | O=C(c1cccc([N+](=O)[O-])c1)c1ccc2c(c1)C(=O)NC2=O | -11.5%
48 | O=C(CSc1cccc[n+]1[O-])Nc1ccc2c(c1)OCO2 | 6.96%

Row | SMILES | hERG current change (%, negative = inhibition) at 10uM
49 | Cc1ccc(CN(CC(=O)NCc2ccccn2)S(=O)(=O)c2ccccc2)cc1 | -23.9%
50 | CN(Cc1cccnc1)Cc1cn(Cc2ccccc2)nc1-c1ccc2c(c1)OCO2 | -11.7%
51 | Cc1ccc(C(=O)N(C)CCOc2ccccc2)cc1S(=O)(=O)N1CCOCC1 | -15.6%
52 | O=c1[nH]c2ccc(Cl)cc2c(O)c1Cc1ccccc1 | 12.6%
53 | Cl.N=c1sccn1CC(=O)N1CCc2ccccc21 | -8.84%
54 | O=C(CSc1nnc(-c2ccccc2)n1C1CCCCC1)N1CCCC1 | -6.76%
55 | O=C(Nc1nc2ccccc2[nH]1)c1ccc(S(=O)(=O)N2CCOCC2)cc1 | 2.85%
56 | O=c1c2oc3ccccc3c2ncn1Cc1ccc(Cl)cc1 | 11.7%
57 | CCCCc1nc(Cl)c(C#N)c2c1CCCC2 | -14.7%
58 | CCOC(=O)c1[nH]c2ccccc2c1N=C(C)N(CC)CC | -54.7%
59 | Cc1ccc(Cn2nnnc2CN2CCC(n3nnc4ccccc43)CC2)cc1.Cl | -53.9%
60 | COC(=O)c1cc(C(=O)N2CCN(c3ncccn3)CC2)cc([N+](=O)[O-])c1 | -5.19%
61 | COc1ccc2oc(C)c(C(=O)c3ccccc3)c2c1 | -7.34%
62 | CC1CCCC(NC(=O)CCn2c(=O)oc3ccccc32)C1C (stereo not drawn) | -18.4%
63 | CCCCCn1c(SCC(=O)OC)nc2c1c(=O)[nH]c(=O)n2C | -60.7%
64 | Cc1ccc(C(=O)CCC(=O)N2CCN(C(=O)c3ccco3)CC2)cc1 | -56.2%
65 | Cc1cc(Cl)cc(Br)c1OCCNCC(C)O (stereo not drawn) | -18.7%
66 | O=C(/C=C/c1cn(CC(O)CN2CCOCC2)c2ccccc12)c1cccs1 (stereo not drawn) | -21.8%
67 | [Cl-].[NH3+]CCCn1c(C(=O)c2ccc(Cl)cc2)c2ccc(C(F)(F)F)cc2[n+]1[O-] | -79.2%
68 | N#Cc1ccc(CSc2nnc(NC(=O)c3ccc(=O)[nH]c3)s2)cc1 | 3.51%
69 | C[C@H]1CN=C2N(CCNC(=O)CCC3CCCCC3)[C@H](Cc3ccc(O)cc3)CN21 | 9.65%
70 | NC(=O)C1CCN(C(=O)c2ccc3c(c2)S(=O)(=O)c2ccccc2C3=O)CC1 | 2.8%
71 | CCOc1ccc(NC(=O)CSc2nc3nc4c(cc3c(=O)n2CC)COC(C)(C)C4)cc1 | 0.831%
72 | CSCCC(NC(=O)COc1ccccc1)C(=O)N1CCOCC1 (stereo not drawn) | -9.88%

Row | SMILES | hERG current change (%, negative = inhibition) at 10uM
73 | COc1ccc(-c2nc3n(n2)C(c2ccncc2)C(C(N)=O)=C(C)N3)cc1 (stereo not drawn) | 0.391%
74 | CC(Oc1ccccc1)C(=O)N1CCN(c2ccc(N3CCCCCC3)nn2)CC1 (stereo not drawn) | -52.7%
75 | COc1cccc(S(=O)(=O)N2CCN(Cc3ccc4c(c3)OCO4)CC2)c1 | -24.4%
76 | S=C(NCc1ccco1)N1CCN(Cc2ccc(Cl)cc2Cl)CC1 | -36.3%
77 | Cc1nnc2c(NC3CCCCC3)nc3ccccc3n12 | 1.89%
78 | O=C(Cc1ccccc1)Nc1ncccc1Cl | 6.6%
79 | Cc1ccc2c(c1)nnn2C1CCN(C(=O)NCc2ccccc2)CC1 | -76.7%
80 | Cc1ccc(CN2CCN(/N=C/C=C/c3ccccc3[N+](=O)[O-])CC2)cc1 | -21.1%
81 | CCOC(=O)CSc1nnc(-c2cccc(Cl)c2)n1CC | -3.47%
82 | COc1ccc(OC)c(/C=C/C(=O)OCC(=O)Nc2nnc(-c3ccccc3)o2)c1 | -3.14%
83 | COc1ccc(Cl)cc1NC(=O)CN(C)C(=O)c1cc2c(F)cccc2s1 | -6.32%
84 | Cn1c(CCN2CCCC2)nc2cc(NS(=O)(=O)c3ccccc3)ccc21 | -40.9%
85 | CCOc1ccccc1NC(=O)c1ccc(S(=O)(=O)N2CCOCC2)cc1 | -2.46%
86 | CCO[C@@H]1OC(C(=O)N2CCN(Cc3ccccc3)CC2)=C[C@H](c2cn(C(C)=O)c3ccccc23)[C@H]1CCCO | -37.9%
87 | Cc1cc(NC(=O)c2ccccc2)n(-c2ccccc2)n1 | 30.8%
88 | CCOC(=O)c1cc2c(ccn2-c2ccc(F)cc2)n1CC(=O)N1CCN(C(=O)c2ccco2)CC1 | -26.1%
89 | COc1ccc(Cc2noc(CN3CCCN(Cc4ccc(F)cc4)CC3)n2)cc1OC | -60.8%
90 | CCc1cc(=O)oc2cc(OC(C)C(=O)NCc3ccccn3)ccc12 (stereo not drawn) | 14.4%
91 | COc1ccc(CCC(C)N2CCC(CO)(Cc3ccccc3)CC2)cc1 (stereo not drawn) | -73.4%
92 | CC(O/N=C/c1ccc(OC(F)F)cc1)C(=O)Nc1cccc(S(=O)(=O)N2CCOCC2)c1 (stereo not drawn) | -60.5%
93 | O=C(CN1CCN(c2ccc(O)cc2)CC1)Nc1ccc(SC(F)F)cc1 | -74.7%
